Screening data as filed in PubChem BioAssay.
Only some compounds are listed: those with a hit (about 3.1% of all), similar ones and a draw of the others.
Rtt109 Vps75: blocks Candida albicans Rtt109/Vps75 acetyltransferase activity; 330,000 compounds, 0.16% hits; purified Rtt109/Vps75, ThioGlo CoA-SH fluorescence, 4 h; AID 540336; inhibition, % at 34.9 µM; Q5AAJ8;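 active means inhibition of at least 50% in every replicate; inconclusive means best replicate reaches 50% inhibition but some replicates fall short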
Target sequence (Q5AAJ8 whole entry, looked up): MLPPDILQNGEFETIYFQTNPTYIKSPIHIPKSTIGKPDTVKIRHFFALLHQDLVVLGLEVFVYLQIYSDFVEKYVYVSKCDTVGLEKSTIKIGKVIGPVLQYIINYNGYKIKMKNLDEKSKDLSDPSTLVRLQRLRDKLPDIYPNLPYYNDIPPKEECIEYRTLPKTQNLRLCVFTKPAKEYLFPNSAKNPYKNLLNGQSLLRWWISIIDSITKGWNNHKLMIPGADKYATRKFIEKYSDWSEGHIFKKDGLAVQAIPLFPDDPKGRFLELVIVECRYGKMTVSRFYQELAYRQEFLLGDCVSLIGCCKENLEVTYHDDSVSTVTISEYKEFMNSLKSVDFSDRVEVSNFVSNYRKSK
MITF act: MITF TRPM1 promoter activation in melanoma cells; SK-MEL-5 TRPM1-promoter luciferase, 24 h; % of positive control, neutral wells = 0; activation, % at 12.5 µM; 300,000 compounds, 0.75% hits;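 active means mean activation of at least 80% with every replicate also reaching 80%; inconclusive means mean reaches 80% but some replicate falls short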;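 further: 0% = neutral control wells and 100% = parthenolide positive control wells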
esBAF inh: inhibitors of esBAF chromatin remodeling in mouse ES cells; Bmi1-luciferase knock-in reporter, 24 h; 100% = twice the neutral-well signal; reporter increase, % at 12.5 µM; 350,000 compounds, 2% hits; AID 602393; in the data active means activation above about 40%; inconclusive means no clear call, values can overlap the other calls;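 further: 0% = median of the plate's neutral control wells and 100% = double that signal; a rise in the Bmi1 reporter signal indicates esBAF inhibition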
Wnt act: Wnt/beta-catenin pathway activation. Wnt/beta-catenin reporter cell assay, activator, plate reader. activation, % at 9.35 µM. 300,000 compounds, 1.2% hits. AID 743398; in the data active means activation above about 30%, passing the limit was not always enough; inconclusive means no clear call, values can overlap the other calls;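 further: 0% = neutral control wells and 100% = positive control wells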
C2C12 statin: protects C2C12 myotubes from simvastatin toxicity; ATP luminescence, 48 h; scaled: DMSO 0, geranylgeraniol control 100; rescue of ATP level, % at 7.49 µM; 330,000 compounds, 0.78% hits; AID 602340;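 active means mean ATP rescue above about 67%, or every replicate alone reaching that limit, limit read from the data, passing the limit was not always enough; inconclusive means no clear call, values can overlap the other calls; inactive means mean under the limit and some replicate under it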;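 further: myotubes were challenged with 10 µM simvastatin during compound exposure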
Numbers without * were called inactive; ? = inconclusive; nt = no result given.

SMILES | Rtt109 Vps75 | MITF act | esBAF inh | Wnt act | C2C12 statin
Cc1ccc(CSc2ccc(-c3ccco3)nn2)cc1 | -1 | 50 | ? | 21 | 5
C[C@@H]1CN([C@@H](C)CO)C(=O)c2cc(NC(=O)Nc3ccc4c(c3)OCO4)ccc2O[C@@H](C)CCCCO[C@H]1CN(C)C(=O)c1ccccc1 | nt | nt | 4 | nt | nt
c1c2c(cc3sc(N4CCOCC4)nc13)OCO2 | 2 | nt | -22 | nt | -18
Cc1ccc(Nc2nc(COC(=O)COc3ccc(C=O)cc3)cs2)cc1 | -7 | 50 | 49* | 27 | 0
COc1cc(OC)cc(-c2nc3nc(C)c(CCC(=O)O)c(C)n3n2)c1 | 1 | 2 | -18 | nt | 117*
Cn1ccnc1SCC(=O)c1cccc(Br)c1 | -2 | 61 | 30 | nt | 47
Cc1oc(-c2ccc(Cl)cc2)cc1C(=O)O | 1 | 43 | 56* | 23 | 6
Cc1cc2cc(CCNC(=O)c3cccs3)c(=O)[nH]c2cc1C | 7 | nt | 82* | ? | -3
O=C(/C=C/c1ccco1)Nc1nc(-c2ccccc2)cs1 | 2 | 54 | nt | 37* | nt
CCOc1ccc(C2=CC(=O)C[C@H](c3ccc(OC)cc3)C2)cc1 | 1 | nt | 76* | 12 | -42
COC(=O)C1C(=O)c2c([nH]c(C(=O)OC3CCCC3)c2C)CC1C (stereo not given) | 5 | 107* | 76* | nt | -55
CC1CCCN(C(=O)c2ccc(-c3ccccc3Cl)o2)C1 (stereo not given) | -7 | 140* | 77* | 34* | -41
COc1ccc2oc(C(=O)NCCC(C)C)c(C)c2c1 | -16 | ? | 26 | -2 | -4
O=C(CSc1nnc(-c2ccc(O)cc2)o1)Nc1cccc(O)c1 | -3 | 66 | 12 | 34* | 18
CCOc1cccc(C(=O)Nc2ccc(N(CC)CC)cc2)c1 | 6 | 37 | 44* | nt | -55
Cc1ccc(S(=O)(=O)Nc2cccc3c2O[C@@H](CN(C)C(=O)NC2CCCCC2)[C@H](C)CN([C@H](C)CO)C3=O)cc1 | nt | nt | -4 | nt | -11
C/C(=N\NC(=O)c1ccco1)c1ccc(NC(=O)c2ccccc2)cc1 | 2 | 70 | nt | 3 | nt
O=C(NCC1CCCO1)c1cc2ccccc2o1 (stereo not given) | 30 | 36 | 44* | 4 | 3
CCOCCCNC(=O)C(c1ccc(Cl)cc1)N1CCC2(CC1)OCCO2 (stereo not given) | 18 | 4 | -16 | 60* | -2
CCCNC(=O)N(C)C[C@@H]1Oc2ncc(-c3ccc(OC)cc3)cc2C(=O)N([C@@H](C)CO)C[C@H]1C | nt | nt | 5 | nt | 1
Cc1[nH]c2ccccc2c1C(=O)/C=C/c1ccccc1 | -4 | 23 | 84* | -2 | -22
CCc1cc(C(=O)NNC(=S)Nc2cccc(C)c2)cs1 | -6 | nt | 50* | 39* | 3
CC(C)(C)NC(=O)C(c1cc2ccccc2o1)n1c(-c2ccc(-c3ccccc3)cc2)nc2ccccc21 (stereo not given) | nt | nt | nt | 51* | nt
CCCNC(=O)Nc1ccc2c(c1)C(=O)N(C)[C@H]1CC[C@H](CC(=O)NC3CCC3)O[C@@H]1CO2 | nt | nt | 0 | nt | 5
C[C@H](CO)N1C[C@H](C)[C@@H](CN(C)Cc2ccccc2)Oc2ccc(NC(=O)Nc3ccc(F)cc3)cc2C1=O | nt | nt | -2 | nt | 25
SMILES | Rtt109 Vps75 | MITF act | esBAF inh | Wnt act | C2C12 statin
O=C(NC(=S)Nc1ccc(N2CCOCC2)cc1)c1ccccc1 | -1 | 14 | 53* | 5 | -4
CC(C)NC(=O)c1ccc2c3n(nc2c1)-c1ccc(Cl)cc1CO3 | -1 | 102* | 75* | 34* | -18
CC(C)(C)c1csc(NC(=O)C2COc3ccccc3O2)n1 (stereo not given) | -10 | 66 | 55* | 0 | 3
C=CCOC(=O)C1=C(C)NC(=O)NC1C1CC=CCC1 (stereo not given) | -1 | 1 | -4 | nt | 117*
Cc1cc(O)c(NC(=O)c2ccco2)cc1C | -4 | 26 | 47* | 22 | 34
CNC[C@H]1Oc2ncc(Br)cc2C(=O)N([C@@H](C)CO)C[C@@H]1C | nt | nt | 4 | nt | 0
CCOC(=O)N1CCN(C(=S)NC(=O)c2nn(C)cc2Br)CC1 | nt | 5 | 0 | -9 | 125*
O=C(Nc1cc(Cl)ccc1N1CCOCC1)c1ccco1 | -10 | 2 | nt | -3 | nt
COc1cccc(-c2nc(-c3ccc(NC(=O)c4ccncc4)cc3)no2)c1 | 2 | nt | 20 | nt | 0
COc1ccc(C2NC(=S)NC3=C2CCc2cc(OC)ccc23)cc1 (stereo not given) | -1 | 1 | -2 | nt | 90*
O=C(C[C@@H]1C=C[C@@H](NC(=O)c2ccccc2)[C@H](CO)O1)NCc1ccncn1 | nt | nt | -4 | nt | -3
CC(C(=O)N1CCCCC1)n1sc2ccccc2c1=O (stereo not given) | -7 | 53 | 50* | nt | 1
O=C(N/N=C/c1ccc(OCc2ccccc2)cc1)c1cccs1 | -5 | 55 | 48* | nt | -26
Clc1ccc(CN=C2Nc3ccccc3CS2)cc1 | -5 | nt | 56* | 64* | 5
COc1cccc(-c2ccc3c(c2)O[C@H](CN(C)C)[C@@H](C)CN([C@H](C)CO)S3(=O)=O)c1 | nt | nt | -1 | nt | -14
COCC#Cc1ccc2c(c1)O[C@@H](CN(C)S(=O)(=O)c1ccc(F)cc1)[C@H](C)CN([C@@H](C)CO)S2(=O)=O | nt | nt | -8 | nt | -63
COc1ccc(/C(N)=N/OC(=O)C2CCCCC2)cc1OC | 4 | 88* | 51* | 26 | -2
CC(=O)Oc1ccc(-c2csc(Nc3ccccn3)n2)cc1 | nt | nt | 33 | 61* | -33
O=C(N/N=C/C(Cl)=C\c1ccccc1)c1cnccn1 | 24 | 27 | nt | nt | nt
Cn1ccc(NC(=O)c2ccc(Cl)cc2Cl)n1 | 9 | ? | 30 | 35* | 1
CCN(CC)C(=O)CN(c1ccc(F)c(Cl)c1)S(C)(=O)=O | 20 | -4 | -6 | 0 | 70*
CC(=O)Nc1cccc(OCCCOc2ccc([N+](=O)[O-])cc2)c1 | 4 | 19 | nt | 1 | nt
O=[N+]([O-])c1ccc(N/N=C/c2ccc(OCc3cccc4ccccc34)cc2)nc1 | -4 | 22 | nt | -2 | nt
Cc1noc(C)c1NC(=O)Nc1ccc2c(c1)C(=O)N([C@@H](C)CO)C[C@@H](C)[C@@H](CN(C)Cc1ccc(C(F)(F)F)cc1)OCCCC[C@@H](C)O2 | nt | nt | 0 | nt | nt
C[C@@H]1CN([C@H](C)CO)C(=O)Cc2cc(NS(=O)(=O)c3ccc(Cl)cc3)ccc2O[C@@H]1CN(C)C(=O)Nc1ccc2c(c1)OCO2 | nt | nt | 2 | nt | 40
COc1ccc(NC(=O)c2ccc(-c3ccc(C)c4ccccc34)o2)cc1 | -1 | 9 | 10 | 11 | -20
COC(=O)C[C@@H]1CC[C@@H]2[C@@H](COc3ccc(NC(=O)c4cscn4)cc3C(=O)N2C)O1 | nt | nt | 3 | nt | -19
CCc1cc(C(=O)Nc2ccc(C)cc2Br)cs1 | -1 | nt | nt | 70* | nt
c1ccc2c(CSc3nnc(-c4ccncc4)o3)cccc2c1 | -3 | 8 | -28 | 0 | 4
